Tests used:
Experiment in all cases: DAPPL (digital affinity profiling via proximity ligation, sequencing); 10 mM Tris-HCl pH 7.5, 50 mM NaCl, 1 mM DTT, 4% glycerol, room temperature, 30 min; GST-TFs on glutathione beads, 16-mer random dsDNA library, 0.1% formaldehyde crosslink after washing; high values mean tight binding
Conditions in all cases: protein: recombinant; tags: N-terminal GST; dsDNA, one strand shown
[1] = target: T1, ELK4 (Homo sapiens, UniProt P28324-2 1-405)
T1 sequence: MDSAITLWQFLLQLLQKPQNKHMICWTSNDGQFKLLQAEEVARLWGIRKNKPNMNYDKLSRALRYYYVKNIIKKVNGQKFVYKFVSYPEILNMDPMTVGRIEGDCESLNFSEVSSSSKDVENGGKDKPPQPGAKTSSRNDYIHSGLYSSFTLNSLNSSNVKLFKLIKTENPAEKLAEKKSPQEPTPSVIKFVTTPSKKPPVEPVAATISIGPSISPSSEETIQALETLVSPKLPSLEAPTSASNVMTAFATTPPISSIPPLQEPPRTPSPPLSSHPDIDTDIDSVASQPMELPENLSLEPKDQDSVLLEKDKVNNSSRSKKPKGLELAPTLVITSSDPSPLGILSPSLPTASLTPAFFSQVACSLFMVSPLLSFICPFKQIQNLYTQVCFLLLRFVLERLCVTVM
How it was run: (§1)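 A tag-only sample was pooled with DNA-barcoded human transcription factors that had been expressed in yeast as GST fusions and captured on glutathione beads. The pools were incubated for 30 min at room temperature with 200 nmole of a random double-stranded 16-mer DNA library in Tris/NaCl/DTT/glycerol buffer, then washed, crosslinked with 0.1% formaldehyde, proximity-ligated (BsaI/T4 ligase, 1 h, 37 °C), PCR-amplified and sequenced on an Illumina NextSeq500. Binding signal is each hexamer's read frequency for a factor divided by its frequency for the tag-only sample.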

[2] = target: T2, ELF3 (Homo sapiens, UniProt P78545 1-371)
T2 sequence: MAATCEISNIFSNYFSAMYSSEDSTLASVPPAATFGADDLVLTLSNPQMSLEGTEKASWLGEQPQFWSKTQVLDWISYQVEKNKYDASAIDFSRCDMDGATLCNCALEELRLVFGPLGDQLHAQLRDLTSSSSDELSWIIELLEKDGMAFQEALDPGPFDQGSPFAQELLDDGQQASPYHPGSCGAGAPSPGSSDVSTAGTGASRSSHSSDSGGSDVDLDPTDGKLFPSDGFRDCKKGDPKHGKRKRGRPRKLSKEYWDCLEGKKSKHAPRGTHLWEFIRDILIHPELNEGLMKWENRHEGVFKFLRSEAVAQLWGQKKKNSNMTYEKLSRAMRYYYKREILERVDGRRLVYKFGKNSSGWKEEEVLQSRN
How it was run: as §1

[3] = target: ETV1 (Homo sapiens, UniProt P50549 1-477)
How it was run: as §1

[4] = target: T3, ERF (Homo sapiens, UniProt P50548 1-548)
T3 sequence: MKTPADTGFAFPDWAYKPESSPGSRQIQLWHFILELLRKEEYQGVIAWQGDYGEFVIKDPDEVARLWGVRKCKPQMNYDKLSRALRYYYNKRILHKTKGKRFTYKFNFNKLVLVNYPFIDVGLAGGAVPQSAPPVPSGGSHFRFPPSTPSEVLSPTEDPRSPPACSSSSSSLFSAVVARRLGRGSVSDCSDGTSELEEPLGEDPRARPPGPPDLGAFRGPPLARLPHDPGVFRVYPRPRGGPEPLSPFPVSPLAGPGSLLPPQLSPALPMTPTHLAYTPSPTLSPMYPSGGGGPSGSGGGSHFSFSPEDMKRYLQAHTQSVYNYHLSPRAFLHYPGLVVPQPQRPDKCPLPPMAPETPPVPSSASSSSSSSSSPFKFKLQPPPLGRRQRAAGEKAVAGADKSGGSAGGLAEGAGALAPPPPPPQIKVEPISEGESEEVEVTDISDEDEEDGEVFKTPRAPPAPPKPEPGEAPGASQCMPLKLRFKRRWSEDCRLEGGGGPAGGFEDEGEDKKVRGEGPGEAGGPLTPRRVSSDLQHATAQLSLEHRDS
How it was run: as §1

[5] = target: T4, ETV3L (Homo sapiens, UniProt Q6ZN32 1-361)
T4 sequence: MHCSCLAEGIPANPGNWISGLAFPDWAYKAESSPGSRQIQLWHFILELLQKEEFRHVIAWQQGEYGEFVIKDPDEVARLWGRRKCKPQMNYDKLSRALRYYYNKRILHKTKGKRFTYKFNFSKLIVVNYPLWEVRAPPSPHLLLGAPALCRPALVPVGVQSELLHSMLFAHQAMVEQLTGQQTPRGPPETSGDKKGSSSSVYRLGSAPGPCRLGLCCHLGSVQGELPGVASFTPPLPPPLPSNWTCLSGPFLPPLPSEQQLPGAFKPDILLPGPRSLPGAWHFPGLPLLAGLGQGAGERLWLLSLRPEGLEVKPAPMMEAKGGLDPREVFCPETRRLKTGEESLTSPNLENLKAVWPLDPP
How it was run: as §1

[6] = target: T5, ETS2 (Homo sapiens, UniProt P15036 1-469)
T5 sequence: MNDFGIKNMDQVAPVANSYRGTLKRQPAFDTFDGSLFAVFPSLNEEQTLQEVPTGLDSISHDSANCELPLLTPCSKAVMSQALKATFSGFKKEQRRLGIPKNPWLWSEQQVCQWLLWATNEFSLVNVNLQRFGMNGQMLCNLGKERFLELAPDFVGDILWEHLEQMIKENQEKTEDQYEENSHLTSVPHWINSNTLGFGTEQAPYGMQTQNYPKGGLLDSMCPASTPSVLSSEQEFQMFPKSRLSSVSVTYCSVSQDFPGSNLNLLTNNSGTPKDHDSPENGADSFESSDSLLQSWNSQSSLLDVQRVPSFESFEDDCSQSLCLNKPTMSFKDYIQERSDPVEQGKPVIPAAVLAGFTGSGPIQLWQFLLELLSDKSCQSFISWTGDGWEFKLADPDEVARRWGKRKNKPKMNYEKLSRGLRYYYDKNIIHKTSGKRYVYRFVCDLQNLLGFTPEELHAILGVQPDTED
How it was run: as §1

[7] = target: T6, SPDEF (Homo sapiens, UniProt O95238 1-335)
T6 sequence: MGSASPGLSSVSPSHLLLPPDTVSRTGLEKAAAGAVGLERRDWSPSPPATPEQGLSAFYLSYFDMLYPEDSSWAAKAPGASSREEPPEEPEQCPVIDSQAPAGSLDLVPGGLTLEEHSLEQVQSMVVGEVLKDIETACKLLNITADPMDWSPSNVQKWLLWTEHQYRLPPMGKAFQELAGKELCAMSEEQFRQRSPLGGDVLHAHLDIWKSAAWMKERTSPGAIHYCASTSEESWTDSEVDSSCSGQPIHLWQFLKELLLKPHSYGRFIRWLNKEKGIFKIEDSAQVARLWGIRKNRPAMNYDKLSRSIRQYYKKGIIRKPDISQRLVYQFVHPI
How it was run: as §1

[8] = target: T7, ETV7 (Homo sapiens, UniProt Q9Y603 1-341)
T7 sequence: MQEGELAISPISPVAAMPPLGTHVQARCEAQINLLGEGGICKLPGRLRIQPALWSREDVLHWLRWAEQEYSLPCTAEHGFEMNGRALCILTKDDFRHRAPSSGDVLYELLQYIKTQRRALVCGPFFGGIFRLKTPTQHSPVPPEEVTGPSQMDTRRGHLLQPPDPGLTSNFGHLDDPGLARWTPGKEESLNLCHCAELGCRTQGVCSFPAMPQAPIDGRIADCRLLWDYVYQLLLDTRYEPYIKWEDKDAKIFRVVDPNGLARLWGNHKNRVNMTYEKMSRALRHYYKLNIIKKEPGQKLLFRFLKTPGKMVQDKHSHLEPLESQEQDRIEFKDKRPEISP
How it was run: as §1

[9] = target: T8, ETV3 (Homo sapiens, UniProt P41162-2 1-143)
T8 sequence: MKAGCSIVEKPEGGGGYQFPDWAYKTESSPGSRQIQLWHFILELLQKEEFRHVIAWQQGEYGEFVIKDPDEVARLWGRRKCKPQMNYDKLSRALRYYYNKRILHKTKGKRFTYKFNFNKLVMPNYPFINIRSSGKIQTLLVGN
How it was run: as §1

[10] = target: ETV6 (Homo sapiens, UniProt P41212 1-452)
How it was run: as §1

Chain of ETV6 (P41212 whole entry): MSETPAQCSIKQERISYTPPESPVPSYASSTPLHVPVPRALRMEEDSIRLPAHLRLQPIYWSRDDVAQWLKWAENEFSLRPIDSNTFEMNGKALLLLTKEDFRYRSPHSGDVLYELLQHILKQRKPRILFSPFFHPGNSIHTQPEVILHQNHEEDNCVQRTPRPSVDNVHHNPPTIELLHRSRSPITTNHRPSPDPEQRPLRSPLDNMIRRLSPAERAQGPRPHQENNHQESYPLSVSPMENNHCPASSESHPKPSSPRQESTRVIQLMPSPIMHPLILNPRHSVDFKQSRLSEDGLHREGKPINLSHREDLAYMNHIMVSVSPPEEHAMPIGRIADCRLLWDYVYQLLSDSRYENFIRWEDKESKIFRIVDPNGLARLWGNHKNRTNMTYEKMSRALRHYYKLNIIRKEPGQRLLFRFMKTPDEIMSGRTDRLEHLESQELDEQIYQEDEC
Chain of ETV1 (P50549 whole entry): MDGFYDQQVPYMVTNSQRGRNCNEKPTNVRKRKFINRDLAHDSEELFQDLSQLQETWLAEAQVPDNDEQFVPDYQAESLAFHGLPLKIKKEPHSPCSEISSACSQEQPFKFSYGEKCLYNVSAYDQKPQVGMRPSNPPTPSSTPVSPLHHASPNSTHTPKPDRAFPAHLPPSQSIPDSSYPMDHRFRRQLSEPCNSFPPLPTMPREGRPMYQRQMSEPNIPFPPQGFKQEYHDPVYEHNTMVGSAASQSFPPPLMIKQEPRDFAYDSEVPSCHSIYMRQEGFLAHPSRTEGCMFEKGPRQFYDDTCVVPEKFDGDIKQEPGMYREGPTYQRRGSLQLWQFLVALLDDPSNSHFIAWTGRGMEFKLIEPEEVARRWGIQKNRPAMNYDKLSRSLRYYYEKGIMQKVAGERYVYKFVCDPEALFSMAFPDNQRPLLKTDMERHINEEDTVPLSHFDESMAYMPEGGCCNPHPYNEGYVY

## ATAATG
[1]
  binding signal: 1.16 fold enrichment (6-mer frequency, TF over GST control)
[2]
  binding signal: 1.03 fold enrichment (6-mer frequency, TF over GST control)
[3]
  binding signal: 1.16 fold enrichment (6-mer frequency, TF over GST control)
[4]
  binding signal: 1.09 fold enrichment (6-mer frequency, TF over GST control)
[5]
  binding signal: 1.2 fold enrichment (6-mer frequency, TF over GST control)
[6]
  binding signal: 1.14 fold enrichment (6-mer frequency, TF over GST control)
[7]
  binding signal: 1.06 fold enrichment (6-mer frequency, TF over GST control)
[8]
  binding signal: 1.01 fold enrichment (6-mer frequency, TF over GST control)
[9]
  binding signal: 1.09 fold enrichment (6-mer frequency, TF over GST control)
[10]
  binding signal: 1.09 fold enrichment (6-mer frequency, TF over GST control)

Source: paper PMC7862700, “An all-to-all approach to the identification of sequence-specific readers for epigenetic DNA modifications on cytosine”
